These results are taken from PubChem BioAssay (NCI).

Holding throughout (test): NCI-60 one-dose screen, 48 h (100 = growth as untreated, 0 = no growth, -100 = all killed)
Conditions in all cases: 10 µM unless noted

Experiment [1] concerns T-47D breast.
Experiment [2] has as its system BT-549 breast.
Experiment [3] relates to MDA-MB-435 melanoma.
Experiment [4] deals with SW-620 colon.
In experiment [5] the test system is MCF7 breast.
Experiment [6] concerns HCT-116 colon.
The subject of experiment [7] is HCC-2998 colon.
For experiment [8], the system named is KM12 colon.

Compounds without any hit were thinned out: in the full panel of roughly 83,000, 20% have a hit.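 Activity criterion: percent growth below 10, measured after cells in 96-well plates were exposed to a single compound concentration for 48 hours.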 Values without a mark were called inactive. The source made the active and inactive calls.

For `Cc1ccc(S(=O)(=O)NCCCNc2nccc(-c3c(-c4ccccc4)nc4sccn34)n2)cc1`, the growth was 39.9% in experiment [1]; 38.9% in experiment [2]; 34% in experiment [3]; 58.1% in experiment [4]; 42.8% in experiment [5]; 15.2% in experiment [6]. Further, the growth was 93.9% in experiment [7] and 18.6% in experiment [8].
In the case of `Cc1cc(C)c2c(=O)[nH]c(SCC(=O)Nc3cccc(S(=O)(=O)N(C)C)c3)nc2n1`, the growth is 92.4% in experiment [1]; 103% in experiment [2]; 105% in experiment [3]; 105% in experiment [4]; 97.4% in experiment [5]; 97.1% in experiment [6]. Besides, the growth was 106% in experiment [7] and 112% in experiment [8].
On to `Cc1ccc2nc(-c3c(CCCO)noc3N)[nH]c(=O)c2c1`, for which the growth is 107% in experiment [1]; 102% in experiment [2]; 110% in experiment [3]; 103% in experiment [4]; 88.7% in experiment [5]; 102% in experiment [6]. Besides, the values for the growth in experiment [7] and in experiment [8] were 128% and 102%, respectively.
For the molecule `O=[N+]([O-])c1ccc(S(=O)(=O)N2CCN(c3ccnc4cc(Cl)ccc34)CC2)c([N+](=O)[O-])c1`, the growth in experiment [1] was 60.3%; in experiment [2], 97.6%; in experiment [3], 98.1%; in experiment [4] it was 40.5%; in experiment [5], 52.7%; in experiment [6] it was 77.5%. For the same molecule, the growth in experiment [7] was 106%; in experiment [8], 103%.
Take `O=C(Nc1cccc(C(F)(F)F)c1)Nc1ccc(OCc2nnc(-c3ccccc3)o2)c(F)c1`: the growth is 21.1% in experiment [1]; 29.6% in experiment [2]; 49.4% in experiment [3]; 28.7% in experiment [4]; 24.8% in experiment [5]; 14.6% in experiment [6]. In addition, the growth in experiment [7] was 64.3%; in experiment [8], 12.2%.
For the molecule `O=[N+]([O-])c1cc(S(=O)(=O)OCC2CO2)ccc1Cl` (stereo not drawn), the growth is 77.1% in experiment [1]; 91.3% in experiment [2]; 97.7% in experiment [3]; 41.2% in experiment [4]; 75.5% in experiment [5]; 54% in experiment [6]. Further, the growth in experiment [7] was 107%; in experiment [8], 82.6%.
Regarding `CN1CCN(CCCOc2ccc3nc(Nc4ccc(C(F)(F)F)c(Cl)c4)ccc3c2)CC1`, the growth is 39.9% in experiment [1]; 80.9% in experiment [2]; -74.9% (active) in experiment [3]; -70.4% (active) in experiment [4]; -69.5% (active) in experiment [5]; 0.975% (active) in experiment [6]. Moreover, the growth in experiment [7] was -71.1% (active); in experiment [8] it was -14.3% (active).
Consider `CNC(=O)Cc1nc(-c2cccc(NS(=O)(=O)c3c(F)cccc3F)c2F)c(-c2ccnc(Nc3ccccc3)n2)s1`, for which the growth in experiment [1] was 60.2%; in experiment [2], 103%; in experiment [3], 48.3%; in experiment [4], 66.8%; in experiment [5], 86.2%; in experiment [6], 9.43% (active). For the same molecule, the growth in experiment [7] is 84.6%; in experiment [8] it was 70.2%.
As for `COc1ccc(-c2cn[nH]c2-c2cc(OC)c3c(c2)OCO3)cc1`, the growth in experiment [1] was 44%; in experiment [2], 59.3%; in experiment [3], -55.4% (active); in experiment [4], 21.9%; in experiment [5], 13.1%; in experiment [6] it was 13.6%. Further, the growth is 16.8% in experiment [7] and 17.6% in experiment [8].
Take `O=C(Cc1n[nH]c(=O)c2ccccc12)OCc1c(Cl)cccc1Cl`: the growth in experiment [1] was 100%; in experiment [2], 138%; in experiment [3] it was 84.7%; in experiment [4], 86.9%; in experiment [5] it was 69.9%; in experiment [6] it was 49.9%. For the same molecule, the results for the growth in experiment [7] and in experiment [8] were 70.8% and 66.1%, respectively.
For the molecule `COc1cc(C(=O)OCCCCCCCCCCC[P+](c2ccccc2)(c2ccccc2)c2ccccc2)ccc1O`, the growth was -43.1% (active) in experiment [1]; -60.8% (active) in experiment [2]; -46.7% (active) in experiment [3]; -0.568% (active) in experiment [4]; -40.8% (active) in experiment [5]; -33.6% (active) in experiment [6]. Further, the growth in experiment [7] was 19.3%; in experiment [8], -80.6% (active).
For the molecule `CCCCC(N)(C(=O)O)C1CCCC1` (stereo not drawn), the growth was 110% in experiment [1]; 103% in experiment [2]; 104% in experiment [3]; 105% in experiment [4]; 91.4% in experiment [5]; 101% in experiment [6]. In addition, the figures for the growth in experiment [7] and in experiment [8] were 112% and 113%, respectively.
Regarding `Cc1cc(N/C=c2\sc3ncnn3c2=O)no1`, the growth is 96.1% in experiment [1]; 104% in experiment [2]; 97.6% in experiment [3]; 98.8% in experiment [4]; 86.1% in experiment [5]; 95.1% in experiment [6]. Further, the growth is 96.9% in experiment [7] and 84.3% in experiment [8].
With `Nc1c(C(=O)Nc2ccccc2)sc2nc3c(cc12)CN(Cc1ccccc1)CC3`, the growth in experiment [1] was 60.9%; in experiment [2] it was 50.8%; in experiment [3], 52.1%; in experiment [4] it was 76.9%; in experiment [5], 77.9%; in experiment [6], 65.1%. For the same molecule, the growth in experiment [7] is 79.1%; in experiment [8], 56.4%.
As for `COC(=O)c1cc(-c2cccs2)c(C#N)c(N)c1C#N`, the growth in experiment [1] was 69.1%; in experiment [2] it was 107%; in experiment [3], 104%; in experiment [4], 102%; in experiment [5], 67.7%; in experiment [6], 95.5%. Besides, the growth in experiment [7] was 106%; in experiment [8] it was 108%.
Regarding `Cc1nc(Nc2cccnc2)sc1C(=O)/C=C/c1ccc(Cl)cc1`, the growth in experiment [1] is 24.8%; in experiment [2], 15.2%; in experiment [3] it was 5.05% (active); in experiment [4], 6.92% (active); in experiment [5], 13.2%; in experiment [6] it was 26.8%. The values for the growth in experiment [7] and in experiment [8] were 84.8% and 12.9%, respectively.
